Measured values reported in PubChem BioAssay (Tox21).
Inconclusive results are not listed. A call without a number means that no potency is given here. The source made the active and inactive calls. Unless noted, calls follow the shape of the full dose curve.

Experiments:
[1] = Nuclear factor erythroid 2-related factor 2/antioxidant responsive element (Nrf2/ARE) small molecule agonists: qHTS cell viability counter screen in human keratinocytes (AID 1919968; active = well fitted curve in the direction sought with a large enough effect in the repeat runs; an effect the other way counts as inactive or inconclusive; also: nearly all actives have a fitted effect of over 55% in size; also: potency is read from the fitted curve at half-maximal effect)
Summary of the method: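 Parallel cytotoxicity read: KeratinoSens HaCaT cells, compound treatment 23 h, viability by CellTiter-Fluor fluorescence 1 h post-reagent.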

[2] = Nuclear factor erythroid 2-related factor 2/antioxidant responsive element (Nrf2/ARE) small molecule agonists: luciferase reporter gene qHTS assay in human keratinocytes (AID 1919969); also: nearly all actives have a fitted effect of over 35% in size; also: potency is read from the fitted curve at half-maximal effect
[3] = target: Gonadotropin-releasing hormone receptor (Homo sapiens) (UniProt P30968); test: Human gonadotropin-releasing hormone receptor (GnRHR) small molecule agonists, calcium flux assay in GnRHR-HEK293 cells (AID 1920063); also: nearly all actives have a fitted effect of over 35% in size
Sequence of Gonadotropin-releasing hormone receptor (Homo sapiens) (P30968 whole entry, looked up): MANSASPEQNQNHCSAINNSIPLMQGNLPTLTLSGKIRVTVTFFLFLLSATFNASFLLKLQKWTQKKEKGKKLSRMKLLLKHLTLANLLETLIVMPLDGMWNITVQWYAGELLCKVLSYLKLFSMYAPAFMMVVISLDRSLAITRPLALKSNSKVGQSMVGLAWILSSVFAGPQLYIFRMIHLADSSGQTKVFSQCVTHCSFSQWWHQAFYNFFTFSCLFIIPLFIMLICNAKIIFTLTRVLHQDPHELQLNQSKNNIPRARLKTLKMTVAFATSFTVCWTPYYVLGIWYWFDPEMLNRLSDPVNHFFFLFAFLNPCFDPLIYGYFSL
Summary of the method: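 Calcium flux, agonist mode, human GnRHR stably integrated in HEK293; dye 1 h at 37 C before compound; Ex/Em=480/540 kinetic read, 3 min; 15 concentrations, triplicate.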

[4] = target: KiSS-1 receptor (Homo sapiens) (UniProt Q969F8); test: Human kisspeptin (KISS1R) small molecule agonists, calcium flux assay in KISS1R-HEK293 cells (AID 1920064; active = well fitted curve in the direction sought with a large enough effect in the repeat runs; an effect the other way counts as inactive or inconclusive)
Sequence of KiSS-1 receptor (Homo sapiens) (Q969F8 whole entry, looked up): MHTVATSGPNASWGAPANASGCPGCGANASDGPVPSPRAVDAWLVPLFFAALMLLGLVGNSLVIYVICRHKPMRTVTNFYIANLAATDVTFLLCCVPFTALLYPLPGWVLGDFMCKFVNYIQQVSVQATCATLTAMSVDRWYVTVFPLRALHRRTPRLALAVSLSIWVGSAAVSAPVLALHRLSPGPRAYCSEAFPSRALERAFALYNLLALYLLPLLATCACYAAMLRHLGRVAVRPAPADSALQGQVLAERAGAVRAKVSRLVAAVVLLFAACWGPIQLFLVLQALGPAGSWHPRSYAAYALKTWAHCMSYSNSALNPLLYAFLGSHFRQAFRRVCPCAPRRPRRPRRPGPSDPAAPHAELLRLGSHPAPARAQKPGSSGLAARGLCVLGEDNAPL
Summary of the method: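 Triplicate 15-concentration series were applied to dye-loaded human KISS1R HEK293 cells, and agonist-evoked calcium fluorescence was captured for 3 min.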

[5] = G protein-coupled receptor (GPCR) small molecule agonists, calcium flux assay: HEK293 wild type cell line counter screen (AID 1920065)
Summary of the method: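 Non-specific calcium responders were flagged by adding DMSO-dissolved compounds to dye-loaded cells and reading 480/540 nm fluorescence each second for 3 min; ATP served as positive control.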

[6] = p53 small molecule agonists, cell-based qHTS assay with human liver microsomes (AID 1963577)
Summary of the method: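 p53RE-bla cells, 4,000/well, compound added after 5 h, with human liver microsomes 0.5 mg/mL and NADPH 0.5 mg/mL final; 16 h at 37 C, then LiveBLAzer 2 h RT, fluorescence.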

[7] = p53 small molecule agonists, cell-based qHTS assay with rat liver microsomes: qHTS cell viability counter screen (AID 1963580); also: nearly all actives have a fitted effect of over 45% in size
Summary of the method: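 After the beta-lactamase ratio was read, CellTiter-Glo was added to the same wells and luminescence measured at 30 min; cells had been treated 16 h at 37 C with compounds, rat liver microsomes and NADPH (0.5 mg/mL final each).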

[8] = p53 small molecule agonists, cell-based qHTS assay (AID 1963582; active = well fitted activation curve with a large enough effect in the signal ratio in the repeat runs, not every such curve was filed as active; the % refers to the signal ratio)
Summary of the method: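 Beta-lactamase reporter cells (p53RE-bla) treated with compounds for 16 h at 37 C; FRET substrate, 2 h, room temperature; fluorescence intensity.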

[9] = target: 5-hydroxytryptamine receptor 2A (Homo sapiens) (UniProt P28223); test: 5-hydroxytryptamine receptor 2A (HTR2A) small molecule agonists, cell-based qHTS assay (AID 1963587); also: nearly all actives have a fitted effect of over 30% in size
Sequence of 5-hydroxytryptamine receptor 2A (Homo sapiens) (P28223 whole entry, looked up): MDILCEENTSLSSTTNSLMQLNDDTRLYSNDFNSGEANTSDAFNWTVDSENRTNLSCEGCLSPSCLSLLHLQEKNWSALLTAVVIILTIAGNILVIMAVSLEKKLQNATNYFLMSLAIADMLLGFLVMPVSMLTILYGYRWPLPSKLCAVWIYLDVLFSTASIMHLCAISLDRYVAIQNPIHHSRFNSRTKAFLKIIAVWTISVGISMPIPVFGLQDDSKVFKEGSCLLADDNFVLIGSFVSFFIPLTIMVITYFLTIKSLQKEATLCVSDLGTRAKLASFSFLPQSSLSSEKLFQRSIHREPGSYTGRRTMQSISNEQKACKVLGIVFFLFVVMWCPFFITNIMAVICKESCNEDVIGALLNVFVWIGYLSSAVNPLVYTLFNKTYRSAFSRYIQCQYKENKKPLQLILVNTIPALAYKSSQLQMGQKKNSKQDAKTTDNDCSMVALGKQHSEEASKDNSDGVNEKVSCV
Summary of the method: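 CHO cells stably expressing human HTR2A, plated 18 h, loaded with calcium dye 1 h at 37 C. Agonist mode: compounds added and intracellular calcium fluorescence recorded kinetically for 2 min at 1 sec intervals.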

[10] = target: Muscarinic acetylcholine receptor M1 (Homo sapiens) (UniProt P11229); test: Cholinergic receptor muscarinic 1 (CHRM1) small molecule antagonists, cell-based qHTS assay (AID 1963588); also: nearly all actives have a fitted effect of over 40% in size; also: potency is read from the fitted curve at half-maximal effect
Sequence of Muscarinic acetylcholine receptor M1 (Homo sapiens) (P11229 whole entry, looked up): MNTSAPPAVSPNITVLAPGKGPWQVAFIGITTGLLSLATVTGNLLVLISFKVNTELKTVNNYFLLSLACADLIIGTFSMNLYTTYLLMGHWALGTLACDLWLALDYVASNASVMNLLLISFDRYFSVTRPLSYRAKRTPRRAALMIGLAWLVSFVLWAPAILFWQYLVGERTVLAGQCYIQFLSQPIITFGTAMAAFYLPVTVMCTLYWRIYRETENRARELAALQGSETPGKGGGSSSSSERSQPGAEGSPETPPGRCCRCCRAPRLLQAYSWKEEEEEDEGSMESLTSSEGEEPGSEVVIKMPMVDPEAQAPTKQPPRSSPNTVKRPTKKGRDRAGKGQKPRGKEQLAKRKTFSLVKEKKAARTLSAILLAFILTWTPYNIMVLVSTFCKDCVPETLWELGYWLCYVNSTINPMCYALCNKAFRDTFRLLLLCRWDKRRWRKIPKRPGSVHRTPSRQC
Summary of the method: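 Compounds were tested at 15 concentrations in three independent runs. Dye-loaded CHRM1-CHO cells were exposed 5 min at room temperature before stimulation by acetylcholine added at 50nM. Intracellular calcium was read kinetically on FDSS for 3 min.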

[11] = target: Muscarinic acetylcholine receptor M1 (Homo sapiens) (UniProt P11229); test: Cholinergic receptor muscarinic 1 (CHRM1) small molecule agonists, cell-based qHTS assay (AID 1963589); also: nearly all actives have a fitted effect of over 35% in size
Summary of the method: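 qHTS, 15-point titration, 3 independent runs: compounds pin-transferred onto dye-loaded CHRM1-CHO cells (human M1), calcium fluorescence followed every second to detect agonism.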

[12] = target: D(2) dopamine receptor (Homo sapiens) (UniProt P14416); test: Dopamine D2 receptor (DRD2) small molecule agonists, cell-based qHTS assay (AID 1963594); also: nearly all actives have a fitted effect of over 35% in size; also: potency is read from the fitted curve at half-maximal effect
Sequence of D(2) dopamine receptor (Homo sapiens) (P14416 whole entry, looked up): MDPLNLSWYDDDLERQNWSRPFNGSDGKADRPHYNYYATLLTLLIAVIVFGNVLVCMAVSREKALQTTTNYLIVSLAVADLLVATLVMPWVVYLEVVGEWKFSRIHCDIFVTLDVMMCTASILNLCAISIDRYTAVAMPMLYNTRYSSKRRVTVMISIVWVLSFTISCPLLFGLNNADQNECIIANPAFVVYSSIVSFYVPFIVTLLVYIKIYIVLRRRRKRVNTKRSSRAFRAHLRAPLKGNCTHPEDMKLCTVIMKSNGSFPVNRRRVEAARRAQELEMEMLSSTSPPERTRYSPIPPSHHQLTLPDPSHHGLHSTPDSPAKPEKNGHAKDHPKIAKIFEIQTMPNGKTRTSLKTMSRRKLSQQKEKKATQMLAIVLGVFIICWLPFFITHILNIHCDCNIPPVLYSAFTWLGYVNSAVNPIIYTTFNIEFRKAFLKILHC
Summary of the method: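 HEK293 cells stably expressing human DRD2, pre-treated with PDE inhibitor Ro20-1724 (0.1 mM final) and compound 10 min at room temperature, then stimulated with NKH477 (200nM […]) for 30 min. cAMP read by HTRF (665/620 nm).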

[13] = p53 small molecule agonists, cell-based qHTS assay with human liver microsomes: qHTS cell viability counter screen (AID 1963579); also: nearly all actives have a fitted effect of over 45% in size
Summary of the method: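 p53RE-bla cells, 4,000/well, dosed 5 hours after plating, with human liver microsomes (0.5 mg/mL final) plus NADPH (0.5 mg/mL final), 16 hours at 37 C. Viability read as CellTiter-Glo luminescence after 30 min at room temperature.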

[14] = p53 small molecule agonists, cell-based qHTS assay: qHTS cell viability counter screen (AID 1963581); also: nearly all actives have a fitted effect of over 45% in size
Summary of the method: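 Multiplexed with the reporter read, a CellTiter-Glo step (30 min, room temperature) gauges ATP-based viability of HCT-116 p53RE-bla cells after 16 h compound incubation at 37 C.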

[15] = cAMP Responsive Elements (CRE) small molecule agonists, cell-based qHTS assay (AID 1963590)
Summary of the method: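 Quantitative HTS for CRE agonists: HEK 293T CRE-bla cells, overnight plating, 3 h compound incubation at 37 C/5% CO2, then 2 h room-temperature LiveBLAzer B/G FRET substrate loading.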

[16] = cAMP Responsive Elements (CRE) small molecule antagonists, cell-based qHTS assay (AID 1963591; active = well fitted inhibition curve with a large enough effect in the signal ratio in the repeat runs, not every such curve was filed as active; the % refers to the signal ratio)
Summary of the method: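 Fluorescence intensity from cleaved LiveBLAzer B/G substrate (2 h, room temperature) quantified CRE-bla activity in HEK 293T cells exposed 3 h to compound with 0.25 uM final NKH477.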

[17] = target: Beta-2 adrenergic receptor (Homo sapiens) (UniProt P07550); test: Adrenergic beta2 receptor (ADRB2) small molecule antagonists, cell-based qHTS assay (AID 1963592); also: series mostly up to about 92 µM; nearly all actives have a fitted effect of over 50% in size
Sequence of Beta-2 adrenergic receptor (Homo sapiens) (P07550 whole entry, looked up): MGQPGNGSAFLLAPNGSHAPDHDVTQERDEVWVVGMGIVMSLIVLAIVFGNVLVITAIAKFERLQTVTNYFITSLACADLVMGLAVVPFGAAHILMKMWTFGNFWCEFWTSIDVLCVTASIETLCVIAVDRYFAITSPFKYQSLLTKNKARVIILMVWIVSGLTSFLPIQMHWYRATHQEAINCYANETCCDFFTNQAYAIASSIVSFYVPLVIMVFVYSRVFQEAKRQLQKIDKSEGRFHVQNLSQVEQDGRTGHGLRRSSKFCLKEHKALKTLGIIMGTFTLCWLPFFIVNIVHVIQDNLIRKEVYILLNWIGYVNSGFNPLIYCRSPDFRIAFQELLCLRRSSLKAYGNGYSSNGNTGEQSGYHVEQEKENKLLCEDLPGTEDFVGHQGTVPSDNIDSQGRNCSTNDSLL
Summary of the method: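 Assay format: CHO-ADRB2 cells, 18-20hr seeding at 37C/5% CO2, then compound plus 1nM isoproterenol agonist mix for 0.5hr RT. Homogeneous time-resolved fluorescence cAMP detection after 1hr, expressed as 665/615 nm ratio.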

[18] = target: D(2) dopamine receptor (Homo sapiens) (UniProt P14416); test: Dopamine D2 receptor (DRD2) small molecule antagonists, cell-based qHTS assay (AID 1963595; active = well fitted inhibition curve with a large enough effect in the signal ratio in the repeat runs, with a control signal flat; the % refers to the signal ratio)
Summary of the method: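 HEK293 cells stably expressing DRD2 were preincubated with 0.1 mM Ro20-1724, then with compound for 10 min at room temperature. Cells were stimulated with 200 nM NKH477 plus 12 nM quinpirole for 30 min, and cAMP was read by HTRF.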

[19] = p53 small molecule agonists, cell-based qHTS assay with rat liver microsomes (AID 1963578)
Summary of the method: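 p53RE-bla cells, 4,000/well, pre-incubated 5 h, then given compounds plus rat liver microsomes (0.5 mg/mL final) and NADPH (0.5 mg/mL final). Incubation 16 h at 37 C; beta-lactamase reporter read by LiveBLAzer fluorescence after 2 h at room temperature.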

[20] = target: 5-hydroxytryptamine receptor 2A (Homo sapiens) (UniProt P28223); test: 5-hydroxytryptamine receptor 2A (HTR2A) small molecule antagonists, cell-based qHTS assay (AID 1963586); also: nearly all actives have a fitted effect of over 45% in size; also: potency is read from the fitted curve at half-maximal effect
Summary of the method: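 CHO cells stably expressing human HTR2A were plated for 18 h at 37 C, then loaded with calcium dye for 1 h. Compounds were preincubated 5 min at room temperature before DOI (4 nM solution) was added. Kinetic fluorescence was read for 3 min.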

Structure (SMILES)	Potency [1]	Potency [2]	Potency [3]	Potency [4]	Potency [5]	Potency [6]	Potency [7]	Potency [8]	Potency [9]	Potency [10]	Potency [11]	Potency [12]	Potency [13]	Potency [14]	Potency [15]	Potency [16]	Potency [17]	Potency [18]	Potency [19]	Potency [20]
C=CC[C@]1(O)CC[C@H]2[C@@H]3CCC4=CC(=O)CCC4=C3C=C[C@@]21C	inactive	inactive	inactive	inactive	inactive	inactive	inactive	inactive	inactive	inactive	inactive	inactive	–	–	–	–	–	–	–	–
CSC1=N[C@@](C)(c2ccccc2)C(=O)N1Nc1ccccc1	inactive	inactive	inactive	inactive	inactive	inactive	inactive	–	inactive	–	inactive	inactive	inactive	inactive	inactive	inactive	inactive	inactive	–	–
CCOC(C(=O)OCCN(C)C)(c1ccccc1)c1ccccc1	inactive	inactive	inactive	inactive	inactive	–	inactive	inactive	inactive	2310 nM (active)	inactive	–	inactive	inactive	inactive	inactive	inactive	inactive	inactive	inactive
CCCCCCCC(=O)Cl	inactive	inactive	inactive	inactive	inactive	inactive	inactive	–	inactive	inactive	inactive	1.7 nM (active)	inactive	inactive	–	inactive	inactive	inactive	–	inactive
O=CC(Br)(Br)Br	8610 nM (active)	3050 nM (active)	inactive	inactive	inactive	inactive	inactive	–	–	inactive	inactive	inactive	–	inactive	inactive	–	–	inactive	–	inactive
C[C@]12CC[C@H]3[C@@H](CCC4=CC(=O)CC[C@@H]43)[C@@H]1CC[C@@H]2OC(=O)CCc1ccccc1	inactive	inactive	inactive	inactive	inactive	inactive	inactive	inactive	inactive	2310 nM (active)	inactive	inactive	inactive	inactive	inactive	–	inactive	inactive	–	–
COc1ccc(CN2CCNCC2)c(OC)c1OC	inactive	inactive	inactive	inactive	inactive	inactive	inactive	–	–	–	–	inactive	–	inactive	–	inactive	inactive	–	–	–
Oc1ccc2ccc3cccc4ccc1c2c34	inactive	61100 nM (active)	inactive	inactive	inactive	inactive	inactive	–	inactive	inactive	inactive	–	inactive	inactive	inactive	–	–	inactive	–	inactive
CC(C)(C)OO	inactive	inactive	inactive	inactive	inactive	inactive	inactive	inactive	inactive	inactive	inactive	inactive	–	–	inactive	inactive	inactive	inactive	–	inactive
Clc1ccccc1N1CCNCC1	inactive	inactive	inactive	inactive	inactive	inactive	inactive	–	–	inactive	inactive	inactive	inactive	–	inactive	inactive	–	inactive	–	1160 nM (active)
C[C@@H](Oc1ccc(Cl)cc1Cl)C(=O)O	inactive	inactive	inactive	inactive	inactive	inactive	–	–	inactive	inactive	inactive	inactive	inactive	inactive	–	–	inactive	inactive	–	inactive
CC1(C)C(/C=C(\Cl)C(F)(F)F)C1C(=O)OC(C#N)c1cccc(Oc2ccccc2)c1 (stereo not given)	inactive	inactive	inactive	inactive	inactive	inactive	inactive	inactive	inactive	inactive	inactive	inactive	inactive	inactive	inactive	inactive	inactive	inactive	–	–
CC1=NNC(=O)N(/N=C/c2cccnc2)C1	inactive	inactive	inactive	inactive	inactive	–	inactive	inactive	inactive	inactive	inactive	inactive	inactive	inactive	inactive	inactive	inactive	inactive	inactive	inactive
ClC(Br)Br	inactive	inactive	inactive	inactive	inactive	–	inactive	inactive	inactive	inactive	inactive	inactive	inactive	inactive	inactive	inactive	inactive	inactive	inactive	–
N#C/C(N)=C(/N)C#N	inactive	inactive	inactive	inactive	inactive	–	–	inactive	inactive	inactive	inactive	inactive	inactive	inactive	inactive	inactive	inactive	inactive	inactive	inactive
